# According to PubChem BioAssay (NCATS):
# Inconclusive results are not listed. Entries that show only a call come without a potency. A number with no mark means an inactive call. Calls of active or inactive are those of the source. Calls come from the whole dose curve; as a rule, active = well fitted curve in the direction sought with a large enough effect; inconclusive = small, poorly fitted or top-dose-only effect, or another doubt; inactive = no such curve, though single readings can be large; an effect the other way counts as inactive or inconclusive.
# Tests used:
# C33A = assay: Primary qHTS to identify gynecologic anti-cancer compounds using libraries of approved drugs and bioactive compounds (AID 1345084); details: Gynecologic cancer cell panel viability, ATPlite luminescence, 48 h; series mostly up to 57.5 µM; note: nearly all actives have a fitted effect of over 55% in size
# Procedure, shortened: (§1)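 In this quantitative HTS, cell killing is estimated from loss of ATP-dependent luciferase light. Cells see five compound concentrations over a 48 h exposure.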
# CAOV3 = assay: as above; details: Gynecologic cancer cell panel viability, ATPlite luminescence, 48 h; series mostly up to 57.5 µM
# Procedure, shortened: as §1
# CASKI = assay: as above; details: Gynecologic cancer cell panel viability, ATPlite luminescence, 48 h; series mostly up to 57.5 µM
# Procedure, shortened: as §1
# Es-2 = assay: as above; details: Gynecologic cancer cell panel viability, ATPlite luminescence, 48 h; series mostly up to 57.5 µM
# Procedure, shortened: as §1
# HeLa = assay: as above; details: Gynecologic cancer cell panel viability, ATPlite luminescence, 48 h; series mostly up to 57.5 µM
# Procedure, shortened: as §1
# Hek293T = assay: as above; details: Gynecologic cancer cell panel viability, ATPlite luminescence, 48 h, control line for the selectivity index; series mostly up to 57.5 µM
# Procedure, shortened: as §1
# JEG-3 = assay: as above; details: Gynecologic cancer cell panel viability, ATPlite luminescence, 48 h; series mostly up to 57.5 µM
# Procedure, shortened: as §1
# OV90 = assay: as above; details: Gynecologic cancer cell panel viability, ATPlite luminescence, 48 h; series mostly up to 57.5 µM
# Procedure, shortened: as §1
# PA-1 = assay: as above; details: Gynecologic cancer cell panel viability, ATPlite luminescence, 48 h; series mostly up to 57.5 µM
# Procedure, shortened: as §1
# SKOV3 = assay: as above; details: Gynecologic cancer cell panel viability, ATPlite luminescence, 48 h; series mostly up to 57.5 µM
# Procedure, shortened: as §1
# Tov-21-G = assay: as above; details: Gynecologic cancer cell panel viability, ATPlite luminescence, 48 h; series mostly up to 57.5 µM
# Procedure, shortened: as §1
# Tov112D = assay: as above; details: Gynecologic cancer cell panel viability, ATPlite luminescence, 48 h; series mostly up to 57.5 µM
# Procedure, shortened: as §1
# [1] = qHTS assay to identify inhibitors of the type 1 interferon - major histocompatibility complex class I in skeletal muscle: Counter screen cell viability and HiBit confirmation (AID 1347412); details: iHSKM muscle cells + IFN-b, HiBiT or CellTiter-Glo, 24 h; note: nearly all actives have a fitted effect of over 60% in size
# Procedure, shortened: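 After 24 h with human IFN-beta (4 ng/ml) and compound titrations (top 46 uM final, 1:3, 12 points), HLA-B HiBit myoblasts were lysed for either Nano-Glo HiBiT luminescence or CellTiter Glo viability on paired plates.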
# Potency is the fitted concentration of half-maximal effect.
Structure (SMILES),Potency (C33A),Potency (CAOV3),Potency (CASKI),Potency (Es-2),Potency (HeLa),Potency (Hek293T),Potency (JEG-3),Potency (OV90),Potency (PA-1),Potency (SKOV3),Potency (Tov-21-G),Potency (Tov112D),Potency ([1]; HiBiT),"activity change, negative = inhibition ([1]; Viability, at 45.9 µM (top of the series)) [%]",Potency ([1]; Viability)
CC(/C=C/C(=O)NO)=C\[C@@H](C)C(=O)c1ccc(N(C)C)cc1,3.55 µM (active),4.47 µM (active),1.58 µM (active),5.62 µM (active),3.55 µM (active),3.16 µM (active),1.41 µM (active),2.24 µM (active),1 µM (active),1.58 µM (active),3.55 µM (active),1.78 µM (active),1.76 µM (active),-7.11,
O=C(Nc1ccc2[nH]c(=O)oc2c1)C(=O)N1CCC(Cc2ccc(F)cc2)CC1,inactive,inactive,inactive,inactive,inactive,inactive,inactive,inactive,inactive,inactive,inactive,inactive,,,
Cc1cc(-c2nc3cc(F)ccc3s2)ccc1NC(=O)[C@@H](N)CCCCN,17.8 µM (active),28.2 µM (active),14.1 µM (active),15.8 µM (active),14.1 µM (active),12.6 µM (active),14.1 µM (active),8.91 µM (active),10 µM (active),11.2 µM (active),14.1 µM (active),15.8 µM (active),,,22.2 µM (active)
COC(=O)c1ccc2c(c1)nc(NC(=O)c1ccccc1)n2CCCc1ccccc1,inactive,inactive,inactive,inactive,inactive,inactive,inactive,inactive,inactive,inactive,inactive,inactive,,,
C=C1C(=O)OC2/C=C(\CO)CC/C=C(\C=O)C(OC)C(OC(=O)C(C)CC)C12 (configuration not stated),inactive,inactive,inactive,inactive,inactive,inactive,inactive,inactive,inactive,inactive,,inactive,,,
CN(C)c1ccnc2sc3c(=O)n(N4CCCCCC4)cnc3c12,inactive,inactive,inactive,inactive,inactive,inactive,inactive,inactive,inactive,inactive,inactive,inactive,,,
CC[N+]1(C/C2=C/CCCCCC2)CCC(NC(=O)C2c3cc(Cl)ccc3Oc3ccc(Cl)cc32)CC1 (configuration not stated),inactive,inactive,inactive,inactive,inactive,inactive,inactive,inactive,inactive,inactive,inactive,inactive,,,
O=S(=O)(Nc1cc(Cl)c(Oc2cnc3ccccc3c2)c(Cl)c1)c1ccc(Cl)cc1Cl,inactive,inactive,inactive,inactive,inactive,inactive,inactive,inactive,inactive,inactive,inactive,inactive,,,
CC1=C(C(=O)Nc2cc(Cl)ccc2Cl)C(c2ccco2)C2=C(CCCC2=O)N1 (configuration not stated),inactive,inactive,inactive,inactive,inactive,inactive,inactive,inactive,inactive,inactive,inactive,inactive,,,
COc1c2c(nc3occc13)C(CC=C(C)C)(OC)C(O)CC2 (configuration not stated),inactive,inactive,inactive,inactive,inactive,inactive,inactive,inactive,inactive,inactive,inactive,inactive,,,
COc1cc2c(cc1OC(C)C)[C@H](c1ccc(Cl)cc1)N(c1ccc(N(C)CC3CCC(N4CCN(C)C(=O)C4)CC3)cc1)C(=O)C2 (some centres not stated),inactive,inactive,inactive,inactive,inactive,inactive,inactive,inactive,11.2 µM (active),inactive,,inactive,,,
CC(C)(C)[C@H](NC(=O)c1ccc(N)c(Cl)c1)C(=O)N1CCC[C@H]1C(=O)N[C@H](C#N)CC(=O)O,inactive,inactive,inactive,inactive,inactive,inactive,inactive,inactive,inactive,,inactive,inactive,,,
N#Cc1cc(C2=Nc3ccc(Br)cc3NC(=O)C2)ccn1,inactive,inactive,inactive,inactive,inactive,inactive,inactive,inactive,inactive,,inactive,inactive,,,
CC[C@H](C)/C=C(C)/C=C/C1=CC2=CC(=O)[C@]3(C)OC(=O)[C@@H](C(C)=O)[C@@H]3C2=CO1,inactive,inactive,inactive,inactive,inactive,inactive,inactive,inactive,inactive,inactive,,inactive,,,
C=C1CCC2C(C)(C)CCCC2(C)C1CC/C(C)=C\CO (configuration not stated),inactive,inactive,inactive,inactive,inactive,inactive,inactive,inactive,inactive,,inactive,inactive,,,
